The record followed here is the supplement of paper PMC10681739.

In all, about 4,000 sequences were measured (“arbitrary fluorescence units”: median about 830, highest 2% from about 6,500 on). This excerpt belongs to a sample that is enriched for the highest values.

Chain of RUNX1 (Q01196 whole entry): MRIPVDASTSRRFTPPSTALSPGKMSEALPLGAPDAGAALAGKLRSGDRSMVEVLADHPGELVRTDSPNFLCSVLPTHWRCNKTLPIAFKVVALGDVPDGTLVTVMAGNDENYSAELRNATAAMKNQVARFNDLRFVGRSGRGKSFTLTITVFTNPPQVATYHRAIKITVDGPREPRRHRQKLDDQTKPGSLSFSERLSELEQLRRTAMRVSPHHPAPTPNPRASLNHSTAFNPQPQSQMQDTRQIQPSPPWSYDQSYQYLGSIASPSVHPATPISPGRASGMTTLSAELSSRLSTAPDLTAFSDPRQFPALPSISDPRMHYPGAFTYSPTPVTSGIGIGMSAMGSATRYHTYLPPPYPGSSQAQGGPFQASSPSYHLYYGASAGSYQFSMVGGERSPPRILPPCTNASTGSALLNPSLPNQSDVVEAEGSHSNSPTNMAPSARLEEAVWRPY

In the assay the target is RUNX1 (UniProt Q01196). The assay is described as follows: RUNX1 binding intensity (PBM fluorescence), RUNX1 alone (arbitrary fluorescence units); higher = stronger binding. To be noted: RUNX1 concentration 2 nM; ETS1 concentration 0 nM. On the procedure:
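gcPBM on 36-bp genomic-derived probes (partner site mutated) containing one RUNX1 site and no ETS1 site. Recombinant human RUNX1 (2 nM) was incubated alone or with ETS1 (25 nM) and detected by anti-RUNX1 antibody fluorescence. Values are medians over 4 replicate spots (not normalised). The probes sit in constant array flanks that are not printed.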
AGCGCCTTACCCGCGGCACACCCATTTGCTGACCCC gave an RUNX1 binding intensity of 1120.

Regarding GGAGGCTGTGGTGAGGAAAGAGGAGGTGACACTCCT, the RUNX1 binding intensity amounted to 883. With GAGTGGGCGGTAACTCGCAGGCCGAACGTGACGCAA the figure was 740; with ACGCCCGCTGACCACACTGGCGACGTCCCTCTCTGT, 1400; with ACCTGATGCCGGGGCACCGCCAGATGTGGCCACGAG, 872. With TTTGCACACATGCTGGCCTCCGCCTGACCACCTCCT the figure was 985; with GACCACCTCCTTTCTGTGTTTTGTGGTTTCACAACT, 2680. With TCCAAGGCGCAAAAAACCCGCCCTAAACCGCACCCC the figure was 1630.

TTTATCCTTATTTGCTGGCTTCGCCCACAAGCACAG gave an RUNX1 binding intensity of 1010.

Regarding GCTGAGTGCGGGTGGCCTGGGCCGAAGGCTCAGCGG, the RUNX1 binding intensity was 724. With CCGGGACCGCGGCTTGGGCTCACGGCCACTGCCGAC the figure was 703. With AGCTGAGGTCGCGGTGCAGCAGCAGCAAACGTGATA the figure was 1010. CCTAGAACCGTAAGAGAAAGGGGCTGCGGTGCAGCA came in with an RUNX1 binding intensity of 745.

The sequence AACTTGTGGGGTTTTCTTCTGATCTTGCTCCCCGCT gave an RUNX1 binding intensity of 998.

For the sequence ACACCTCAGCAAGTGGCAGAGACCACAACAAGTCAG, the RUNX1 binding intensity amounted to 952. As to CGAGTCAGCAAATCACAGCTCTGCGGGTGGGCTCCT, the RUNX1 binding intensity came to 739. With GACATGTGGCTATTTTGGGCAATTGCCTGAGGAGGC the figure was 720; with TCAGAACTTGGTTTTGAGAGTTTACTGTTTTCTTGA, 785; with TTAACTCCACAGAAGAATAAACCACCACCGCTCACC, 1060. With CTTGTAGTCAGGTGGTTGGGCAGGGTGTTTCTCATG the figure was 807; with ACCCCGAAAGTGTGGGCGCGGCTGCGGTTTAACCCG, 7200; with CTCTCCAGACCGCGCATTTTGGGTCTCGGAGGAGGT, 735. In the case of GGCACGAAAGAGCTGATGCATTTCAACCGCAGCCTG it was 1160; in that of AGTTGCATACGCGGTATTGGGCAGGCAATGGCAGGG, 738. For TTACAGGGGCCGGGAGTGGCCTGCGGGCGGAGAAGT, the RUNX1 binding intensity is 738.

Turning to AGGCTTTGCTGCCACAAACTTTCGTGCCACGAACCT, the RUNX1 binding intensity was 779. With CAGGCTGCTGTGGCTACTGCAGCACTGCCTCCCGCT the figure was 741; with CACCTTTGTTGTGGTTTGTAAACGGAGACAAAAACA, 1460; with TGGGACCGCTAATCGGAGAGGGTGCGCAAACGCTGG, 658. For CCAGCCGTAAGCCCCGCCCCCTAGAGGCACCGCGGA, the RUNX1 binding intensity is 882. In the case of CATGACCTCCTCGCACAAGAATGCGGGGGTGGGGGT it was 1050. In the case of CGACTGGAACCACTCTGAGGCGCTGCCGCAGACACC it was 1040; in that of CCAGCATGTGGGCTCTGAACCTGAAGCAACAGGCTC, 796; in that of GTGACCACTGCCTAGTTACTGCCAGCTGAACGAAGG, 729. TGTGGCAACCACAGCCCCAAAACAAAGAGGAGACAC showed an RUNX1 binding intensity of 1040.
